A selection: hits, their analogues and other compounds. The true share with any hit is near 7.3%.
NPC1 prom act: activators of NPC1 promoter. Huh7 NPC1 promoter luciferase reporter, 24 h. Potency, µM (series often up to 9.22 µM), inactives show at the top dose activation, most hits filed as activators. 2.4% of 320,000 active. AID 485313; further: % of control where 0% means no effect; nearly all actives have a fitted effect of over 60% in size
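Huh7 reporter cells (NPC1 promoter driving luciferase) are dosed with compound for 24 h at 37 °C, 5% CO2; luciferase detection reagent is then added and luminescence measured after 10 min at ambient temperature.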
Luc counter: blocks Kinase-Glo luciferase, a counter-screen artifact; Q27757; Potency, µM (top dose mostly 38.3 µM), inactives show at the highest dose activity change, negative = inhibition, actives largely listed as inhibitors; 0.28% of 200,000 active; AID 1379; Kinase-Glo luciferase, ATP luminescence, 8 min; further: on the % scale 0 is the no-effect control and ±100 the full control effect; nearly all actives have a fitted effect of over 60% in size
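Light output from Kinase-Glo luciferase with luciferin and 10 uM ATP in 50 mM imidazole pH 7.2, KCl, MgCl2, Tween 20, BSA; compound pin-delivered, 8-min ambient incubation, then luminescence read.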
FLuc modulator: inhibits or activates purified firefly luciferase, miR-21 counter-screen | P08659 | purified FLuc, Km substrates, luminescence inhibition | Potency, µM (series often up to 57.5 µM), for inactives: at the highest dose activity change, negative = inhibition, actives largely listed as inhibitors | 6.9% of 360,000 active | AID 588342;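 further: plate controls were vehicle for no effect and reference inhibitor for full effect; nearly all actives have a fitted effect of over 55% in size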
Target sequence (P08659 whole entry, looked up): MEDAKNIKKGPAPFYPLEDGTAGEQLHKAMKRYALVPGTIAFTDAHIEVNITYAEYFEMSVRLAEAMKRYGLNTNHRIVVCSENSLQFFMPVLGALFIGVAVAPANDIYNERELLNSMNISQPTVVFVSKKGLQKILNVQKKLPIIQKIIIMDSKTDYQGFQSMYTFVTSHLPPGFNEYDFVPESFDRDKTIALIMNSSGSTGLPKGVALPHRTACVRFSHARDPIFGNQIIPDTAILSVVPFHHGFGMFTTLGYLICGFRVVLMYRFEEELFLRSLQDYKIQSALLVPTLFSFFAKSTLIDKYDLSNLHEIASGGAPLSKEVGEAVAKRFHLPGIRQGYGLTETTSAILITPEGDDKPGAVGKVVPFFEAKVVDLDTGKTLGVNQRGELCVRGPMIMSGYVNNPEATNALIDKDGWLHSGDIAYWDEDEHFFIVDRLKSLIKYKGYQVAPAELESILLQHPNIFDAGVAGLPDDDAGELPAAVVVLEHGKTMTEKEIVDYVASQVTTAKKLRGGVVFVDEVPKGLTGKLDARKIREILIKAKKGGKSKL
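Biochemical qHTS of compounds, final roughly 60 µM downward over six points, against 10 nM purified firefly luciferase using Km concentrations of substrates (10 uM D-luciferin, 10 uM ATP) in Tris acetate pH 7.5 buffer; luminescence output.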
ELG1 genotoxic: genotoxicity induction in ELG1-luciferase HEK293T cells; 1.3% of 330,000 active; HEK293T ELG1-luciferase reporter, luminescence, 16 h; Potency, µM (top dose mostly 46 µM), for inactives: top-dose activity change, positive = activation, actives largely listed as activators; AID 504466; further: % of control where 0% means no effect; nearly all actives have a fitted effect of over 60% in size
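16 hr compound incubation (37 °C, 5% CO2) of HEK293T cells carrying luciferase-tagged ELG1; luciferase then measured by ONE-Glo luminescence after 30 min at RT.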
SMN2 splice enh: increases expression of the SMN2 splice variant; HEK293 SMN2-luciferase splicing reporter, luminescence, 30-36 h; Potency, µM (highest dose often 46.1 µM), for inactives: at the highest dose activity change, positive = activation, hits mostly activators; 2.8% of 210,000 active; further: % of control where 0% means no effect; nearly all actives have a fitted effect of over 55% in size
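HEK293 cells carry an SMN2 minigene-luciferase reporter in which exon 7 inclusion puts luciferase in frame. Cells were seeded at 2000 cells/well, attached for 10-12 hours, then exposed to compounds for 30-36 hours at 37C before ONE-Glo luminescence.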
Rab9 promoter act: Rab9 promoter activation; Potency, µM (titrated, usually from 9.22 µM), for the others: at the highest dose activation, negative = inhibition, hits mostly activators; 2.8% of 320,000 active; Huh7 Rab9 promoter-luciferase reporter, luminescence, 24 h; further: % of control where 0% means no effect; nearly all actives have a fitted effect of over 60% in size
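Luminescence read-out: Huh7 cells stably expressing Rab9-luciferase, treated 24 h with compound at 37 °C, then lysed with luciferase reagent for 10 min at ambient before reading.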
Numbers without * were called inactive; ? = inconclusive; nt = no result given. The call rests on the fitted dose curve; in most records, active means well fitted curve in the direction sought with a large enough effect; inconclusive means small, poorly fitted or top-dose-only effect, or another doubt; inactive means no such curve, though single readings can be large; an effect the other way counts as inactive or inconclusive. Potency means the concentration at half of the fitted maximal effect.

SMILES | NPC1 prom act | Luc counter | FLuc modulator | ELG1 genotoxic | SMN2 splice enh | Rab9 promoter act
Cc1[nH][nH]c(=O)c1C(c1ccc(-c2cccc(C(=O)O)c2)o1)c1c(C)[nH][nH]c1=O | 20% | -2% | 15µM* | 14% | nt | ?
O=[N+]([O-])c1ccc2sc(SCc3nc4ccccn4c3Br)nc2c1 | 2% | -1% | -2% | 8% | -9% | 11%
O=C(O)c1cc(-c2ccc(C(F)(F)F)cc2)nc2n[nH]c(-c3ccccc3)c12 | nt | nt | 3µM* | nt | nt | nt
Cc1c(C)c2ccc(OCC(=O)Nc3cccnc3)c(C)c2oc1=O | ? | nt | 11µM* | ? | nt | 20%
COc1ccc(C(=O)c2c[nH]c3ccccc23)cc1 | nt | -3% | 3.4µM* | nt | ? | nt
O=C(CS(=O)(=O)c1cccc2nsnc12)NCc1ccc(Cl)cc1 | nt | nt | -3% | nt | nt | nt
CC1CCN(C(=O)CCCC(=O)N2CCC(C)CC2)CC1 | ? | nt | 9.5µM* | 0% | nt | 18%
Cc1ccc(-n2ccn(CC(=O)c3ccc(F)cc3)c(=O)c2=O)cc1C | nt | nt | -10% | nt | nt | nt
NC(=O)C1(NC(=O)[C@@H]2CC3(CC(c4cccc(NC(=O)[C@@H]5CCC(=O)N5)c4)=NO3)CN2C(=O)c2ccccc2)CC1 (stereo partly specified) | 2.2µM* | -5% | -2% | 0% | -10% | 6%
Nc1ccc2nn(-c3ccccc3)nc2c1 | 1.6µM* | -6% | 3.8µM* | ? | nt | 1.6µM*
C/C=C\C=C\C(=O)Nc1cccc(C2=NOC3(C2)C[C@H](C(N)=O)N(C(=O)c2ccccc2C(=O)c2ccccc2)C3)c1 (stereo partly specified) | 3% | nt | 21µM* | -2% | nt | -5%
O=C(c1ccc2ccccc2n1)N1CCN(Cc2c(F)cccc2Cl)CC1 | 0% | nt | -1% | -8% | nt | -4%
N/C(=N\OC(=O)c1csnn1)c1ccc(C(F)(F)F)cc1 | ? | nt | 19µM* | 13% | nt | ?
CC(C)c1ccc(/C=C/C(=O)Nc2ccc(CN3CCOCC3)cc2)cc1 | -14% | nt | 12µM* | -15% | nt | -21%
COc1ccc2c(c1)c1c(c(=O)n(CCc3ccccc3)c(=O)n1Cc1ccc(Cl)cc1)n2C | nt | nt | -2% | nt | nt | nt
Cc1ccc(C)c(NC(=O)CSc2nnc(CNC(=O)c3ccccc3)n2-c2ccccc2)c1 | nt | nt | -1% | nt | -13% | nt
O=C(N/N=C\c1cccc(F)c1)c1ccc(Cn2cc(Br)c([N+](=O)[O-])n2)o1 | 2% | -4% | ? | 0% | nt | -21%
CC(C)(C)OC(=O)N1CCC(c2c(C(=O)NCc3ccco3)cnn2-c2ccccc2Cl)CC1 | nt | nt | 5% | nt | nt | nt
Cc1nn(C)c(C)c1CCC(=O)N1CCCC(C(=O)c2cccc(OC(C)C)c2)C1 (stereo unspecified) | 8% | nt | -13% | 0% | nt | 1%
CCOC(=O)C(CC)N1CCN(Cc2ccc(F)cc2)C(=O)C1=O (stereo unspecified) | nt | nt | 0% | nt | nt | nt
Cc1ccc(Nc2nnc(SCC(=O)NC(Cc3c[nH]c4ccccc34)C(=O)O)s2)cc1 (stereo unspecified) | -2% | 2% | 19µM* | 4% | 7% | -3%
COC(=O)c1cc(=O)nc2sc3cc(OC)ccc3n12 | -2% | -4% | 0% | 6% | 0% | -3%
Cc1ccc(/C=N/Nc2ccc(Cl)nn2)cc1 | 1.8µM* | nt | ? | ? | nt | 3.2µM*
COc1ccc(N(C(=O)/C=C\C(=O)Nc2ccc(Cl)cc2)C(C(=O)NCc2ccco2)c2ccc(C)cc2)cc1 (stereo unspecified) | nt | nt | -9% | nt | nt | nt
COc1ccc(-n2c(SCC(=O)NCc3ccc(Cl)cc3)nc3ccsc3c2=O)cc1 | nt | nt | -13% | nt | nt | nt
SMILES | NPC1 prom act | Luc counter | FLuc modulator | ELG1 genotoxic | SMN2 splice enh | Rab9 promoter act
C=CCc1c(C)nc2cc(-c3ccc(C)cc3)[nH]n2c1=O | 1.6µM* | nt | 3µM* | 1.8µM* | nt | ?
COc1ccc(C(CC(=O)Nc2ccc(C(C)=O)cc2)N2Cc3ccccc3C2=O)cc1 (stereo unspecified) | nt | nt | -17% | nt | nt | nt
C=CCOc1c(OC)cc(/C=N/Nc2cccc(C(=O)O)c2)c(Br)c1Br | 2.5µM* | 0% | ? | ? | 14µM* | 3.2µM*
O=C(CSc1nnc(SCc2ccccc2)s1)N/N=C/c1c(Cl)cccc1Cl | 7% | 1% | ? | 1% | -5% | -1%
COc1ccccc1N1CCN(C(=O)Cn2ncc3ccsc3c2=O)CC1 | nt | nt | 5% | nt | 21% | nt
O=C(O)C(=O)/C(=C\c1ccc(Cl)cc1)c1ccc2ccccc2n1 | 6% | 3% | ? | ? | 13µM* | 23%
O=C(Nc1ccc2c(c1)OCCO2)c1cccc(Br)c1 | 1.3µM* | nt | 1.1µM* | 2.6µM* | nt | 1.4µM*
CCCCOC(=O)Nc1ccc(C)c(Cl)c1 | 3.5µM* | -8% | 6.7µM* | ? | ? | 2.8µM*
Cc1cnc(NC(=O)c2ccc(OCC3CCCO3)cc2)s1 (stereo unspecified) | 0.5µM* | -5% | 0.76µM* | ? | 2.2µM* | 0.13µM*
COc1ccccc1C(=O)NNC(=O)c1cccc(C)c1 | ? | nt | 12µM* | ? | nt | ?
CN(C)c1ccc(C(=O)/C=C/c2cccnc2)cc1 | ? | nt | 3µM* | 15% | nt | ?
Cc1ccccc1Oc1ccc(Oc2ccccc2C)nn1 | 4µM* | -1% | ? | ? | ? | ?
O=S(=O)(Nc1nc2ccccc2nc1Nc1ccc(N2CCOCC2)cc1)c1cc(Cl)ccc1Cl | -5% | 3% | 15µM* | -4% | -72% | -8%
Nc1c(C(=O)c2ccccc2)sc2snc(SCC(=O)c3ccccc3)c12 | 16% | -2% | 7.6µM* | 2% | 3% | 29%
c1ccc(COc2ccc(OCCN3CCCC3)cc2)cc1 | 23% | 1% | ? | 5% | -2% | 21%
O=C1/C(=C\Nc2ccc(OC(F)(F)F)cc2)CCN1c1ncccn1 | ? | 15% | ? | 9.2µM* | 17% | 2.5µM*
CC(/C=N/NC(=O)CSc1nnc(SCc2ccccc2)s1)=C\c1ccco1 | -1% | -5% | 21µM* | 2% | 17% | 3%
COc1ccc(-c2cc(C(=O)N(C)CCc3ccc(OC)c(OC)c3)c3ccccc3n2)cc1 | -3% | nt | 0% | -8% | nt | 16%
COc1cc(-c2cc3nc(C)c(C)c(=O)n3[nH]2)cc(OC)c1OC | 0% | -8% | -5% | 0% | -4% | -6%
COc1ccc2nc(C)cc(Nc3ccc(Cl)c(Cl)c3)c2c1 | nt | nt | 1% | nt | -46% | nt
CCOc1ccc2oc(=O)cc(CN3CCN(c4ccc(Cl)cc4)CC3)c2c1 | nt | nt | -2% | nt | -1% | nt
CCn1c(SCC(=O)N2CCCC2)nc2ccccc21 | -6% | 6% | 3% | 0% | 2% | 1%
N#C/C(=C/c1ccc(O)c([N+](=O)[O-])c1)C(=O)Nc1ccccc1 | -31% | nt | 13µM* | -5% | nt | -7%
CC(C)OCCCN(Cc1ccco1)C(=O)c1cc2c(s1)-c1ccccc1OC2 | nt | nt | -11% | nt | -32% | nt
O=C(O)c1cccc(NC(=O)c2ccc3c(c2)C(=O)N(CC2CCCO2)C3=O)c1 (stereo unspecified) | 5% | -10% | 0.48µM* | 1% | 4% | 1%
COC(=O)c1cc(OC)c(OC)cc1NC(=O)c1cc(-c2ccccc2)nc2ccccc12 | -7% | -2% | 2% | 1% | -26% | -9%
